Experimental data reported in ChEMBL document CHEMBL2218924, “A broad activity screen in support of a chemogenomic map for kinase signalling research and drug discovery” (Biochem J, 2013).

Legend:
[1] = molecular target: Serine/threonine-protein kinase WNK2 (Homo sapiens) (UniProt Q9Y3S1); conditions: at 10 µM
[2] = molecular target: Serine/threonine-protein kinase WNK3 (Homo sapiens) (UniProt Q9BYP7); conditions: at 1 µM
[3] = molecular target: Serine/threonine-protein kinase WNK3 (Homo sapiens) (UniProt Q9BYP7); conditions: at 10 µM
[4] = molecular target: Tyrosine-protein kinase Yes (Homo sapiens) (UniProt P07947); conditions: at 1 µM
[5] = molecular target: Tyrosine-protein kinase Yes (Homo sapiens) (UniProt P07947); conditions: at 10 µM
[6] = molecular target: T1, Tyrosine-protein kinase ZAP-70 (Homo sapiens) (UniProt P43403); conditions: at 1 µM
T1 sequence (whole entry): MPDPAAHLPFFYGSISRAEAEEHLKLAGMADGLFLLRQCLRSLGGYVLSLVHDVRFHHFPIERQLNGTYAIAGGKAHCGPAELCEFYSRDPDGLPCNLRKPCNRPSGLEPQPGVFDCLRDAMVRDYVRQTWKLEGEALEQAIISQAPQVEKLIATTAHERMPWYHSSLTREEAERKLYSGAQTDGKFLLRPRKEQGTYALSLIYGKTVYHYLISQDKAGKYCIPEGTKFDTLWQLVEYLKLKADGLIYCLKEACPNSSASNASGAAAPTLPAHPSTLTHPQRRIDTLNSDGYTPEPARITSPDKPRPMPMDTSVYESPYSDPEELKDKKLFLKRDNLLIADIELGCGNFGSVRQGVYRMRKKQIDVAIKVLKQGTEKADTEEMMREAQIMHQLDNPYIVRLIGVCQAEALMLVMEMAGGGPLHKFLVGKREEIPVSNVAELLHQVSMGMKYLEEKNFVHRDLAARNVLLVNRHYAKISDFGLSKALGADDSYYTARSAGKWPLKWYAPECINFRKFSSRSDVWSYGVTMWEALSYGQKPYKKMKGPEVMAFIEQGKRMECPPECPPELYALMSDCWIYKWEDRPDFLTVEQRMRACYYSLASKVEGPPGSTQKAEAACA

[7] = molecular target: Death-associated protein kinase 3 (Homo sapiens) (UniProt O43293); conditions: at 1 µM
[8] = molecular target: Death-associated protein kinase 3 (Homo sapiens) (UniProt O43293); conditions: at 10 µM
[9] = molecular target: RAF proto-oncogene serine/threonine-protein kinase (Homo sapiens) (UniProt P04049); conditions: at 1 µM
[10] = molecular target: RAF proto-oncogene serine/threonine-protein kinase (Homo sapiens) (UniProt P04049); conditions: at 10 µM

Tyrosine-protein kinase Yes (Homo sapiens), sequence (P07947 2-543 limits assumed): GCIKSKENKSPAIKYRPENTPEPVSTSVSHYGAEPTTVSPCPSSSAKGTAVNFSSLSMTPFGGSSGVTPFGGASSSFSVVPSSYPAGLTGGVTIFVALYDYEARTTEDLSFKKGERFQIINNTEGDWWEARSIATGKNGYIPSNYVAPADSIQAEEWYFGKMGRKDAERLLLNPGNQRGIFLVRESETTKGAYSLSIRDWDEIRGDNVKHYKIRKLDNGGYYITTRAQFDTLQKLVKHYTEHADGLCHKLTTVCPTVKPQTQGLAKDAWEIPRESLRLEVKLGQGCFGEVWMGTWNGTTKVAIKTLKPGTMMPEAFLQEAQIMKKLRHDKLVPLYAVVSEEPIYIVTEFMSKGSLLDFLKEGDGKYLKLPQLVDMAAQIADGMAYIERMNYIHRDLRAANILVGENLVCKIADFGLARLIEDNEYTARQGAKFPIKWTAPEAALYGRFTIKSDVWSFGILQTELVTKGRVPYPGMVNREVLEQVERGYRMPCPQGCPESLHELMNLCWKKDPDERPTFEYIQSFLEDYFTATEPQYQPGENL
RAF proto-oncogene serine/threonine-protein kinase (Homo sapiens), sequence (P04049 whole entry): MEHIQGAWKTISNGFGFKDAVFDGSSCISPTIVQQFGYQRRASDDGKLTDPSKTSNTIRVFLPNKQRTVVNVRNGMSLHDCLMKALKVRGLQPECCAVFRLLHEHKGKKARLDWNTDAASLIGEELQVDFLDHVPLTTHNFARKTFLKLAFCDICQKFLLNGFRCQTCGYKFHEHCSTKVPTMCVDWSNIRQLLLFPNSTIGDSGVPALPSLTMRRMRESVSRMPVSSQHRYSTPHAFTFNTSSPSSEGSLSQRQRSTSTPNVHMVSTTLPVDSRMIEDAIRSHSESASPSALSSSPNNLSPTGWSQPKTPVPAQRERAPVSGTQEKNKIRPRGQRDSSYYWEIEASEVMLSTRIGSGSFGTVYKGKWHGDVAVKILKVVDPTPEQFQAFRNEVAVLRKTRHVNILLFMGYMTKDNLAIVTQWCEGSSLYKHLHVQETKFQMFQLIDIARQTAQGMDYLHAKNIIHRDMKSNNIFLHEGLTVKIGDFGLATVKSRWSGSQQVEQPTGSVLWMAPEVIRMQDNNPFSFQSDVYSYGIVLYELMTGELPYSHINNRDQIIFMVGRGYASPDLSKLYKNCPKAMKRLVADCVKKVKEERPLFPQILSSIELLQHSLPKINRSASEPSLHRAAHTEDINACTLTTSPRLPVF
Death-associated protein kinase 3 (Homo sapiens), sequence (O43293 whole entry, looked up): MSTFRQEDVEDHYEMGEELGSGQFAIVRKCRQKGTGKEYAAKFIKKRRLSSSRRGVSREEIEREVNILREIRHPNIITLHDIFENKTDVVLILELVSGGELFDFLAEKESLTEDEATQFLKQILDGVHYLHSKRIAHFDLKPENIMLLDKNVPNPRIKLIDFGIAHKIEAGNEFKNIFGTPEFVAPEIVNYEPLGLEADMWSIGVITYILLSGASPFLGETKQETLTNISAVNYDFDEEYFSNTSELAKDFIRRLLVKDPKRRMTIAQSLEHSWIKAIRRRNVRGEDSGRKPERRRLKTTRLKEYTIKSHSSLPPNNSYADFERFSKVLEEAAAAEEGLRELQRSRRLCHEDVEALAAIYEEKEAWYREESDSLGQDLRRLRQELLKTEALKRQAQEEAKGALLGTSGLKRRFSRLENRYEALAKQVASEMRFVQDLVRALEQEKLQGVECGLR
Serine/threonine-protein kinase WNK3 (Homo sapiens), sequence (Q9BYP7 whole entry): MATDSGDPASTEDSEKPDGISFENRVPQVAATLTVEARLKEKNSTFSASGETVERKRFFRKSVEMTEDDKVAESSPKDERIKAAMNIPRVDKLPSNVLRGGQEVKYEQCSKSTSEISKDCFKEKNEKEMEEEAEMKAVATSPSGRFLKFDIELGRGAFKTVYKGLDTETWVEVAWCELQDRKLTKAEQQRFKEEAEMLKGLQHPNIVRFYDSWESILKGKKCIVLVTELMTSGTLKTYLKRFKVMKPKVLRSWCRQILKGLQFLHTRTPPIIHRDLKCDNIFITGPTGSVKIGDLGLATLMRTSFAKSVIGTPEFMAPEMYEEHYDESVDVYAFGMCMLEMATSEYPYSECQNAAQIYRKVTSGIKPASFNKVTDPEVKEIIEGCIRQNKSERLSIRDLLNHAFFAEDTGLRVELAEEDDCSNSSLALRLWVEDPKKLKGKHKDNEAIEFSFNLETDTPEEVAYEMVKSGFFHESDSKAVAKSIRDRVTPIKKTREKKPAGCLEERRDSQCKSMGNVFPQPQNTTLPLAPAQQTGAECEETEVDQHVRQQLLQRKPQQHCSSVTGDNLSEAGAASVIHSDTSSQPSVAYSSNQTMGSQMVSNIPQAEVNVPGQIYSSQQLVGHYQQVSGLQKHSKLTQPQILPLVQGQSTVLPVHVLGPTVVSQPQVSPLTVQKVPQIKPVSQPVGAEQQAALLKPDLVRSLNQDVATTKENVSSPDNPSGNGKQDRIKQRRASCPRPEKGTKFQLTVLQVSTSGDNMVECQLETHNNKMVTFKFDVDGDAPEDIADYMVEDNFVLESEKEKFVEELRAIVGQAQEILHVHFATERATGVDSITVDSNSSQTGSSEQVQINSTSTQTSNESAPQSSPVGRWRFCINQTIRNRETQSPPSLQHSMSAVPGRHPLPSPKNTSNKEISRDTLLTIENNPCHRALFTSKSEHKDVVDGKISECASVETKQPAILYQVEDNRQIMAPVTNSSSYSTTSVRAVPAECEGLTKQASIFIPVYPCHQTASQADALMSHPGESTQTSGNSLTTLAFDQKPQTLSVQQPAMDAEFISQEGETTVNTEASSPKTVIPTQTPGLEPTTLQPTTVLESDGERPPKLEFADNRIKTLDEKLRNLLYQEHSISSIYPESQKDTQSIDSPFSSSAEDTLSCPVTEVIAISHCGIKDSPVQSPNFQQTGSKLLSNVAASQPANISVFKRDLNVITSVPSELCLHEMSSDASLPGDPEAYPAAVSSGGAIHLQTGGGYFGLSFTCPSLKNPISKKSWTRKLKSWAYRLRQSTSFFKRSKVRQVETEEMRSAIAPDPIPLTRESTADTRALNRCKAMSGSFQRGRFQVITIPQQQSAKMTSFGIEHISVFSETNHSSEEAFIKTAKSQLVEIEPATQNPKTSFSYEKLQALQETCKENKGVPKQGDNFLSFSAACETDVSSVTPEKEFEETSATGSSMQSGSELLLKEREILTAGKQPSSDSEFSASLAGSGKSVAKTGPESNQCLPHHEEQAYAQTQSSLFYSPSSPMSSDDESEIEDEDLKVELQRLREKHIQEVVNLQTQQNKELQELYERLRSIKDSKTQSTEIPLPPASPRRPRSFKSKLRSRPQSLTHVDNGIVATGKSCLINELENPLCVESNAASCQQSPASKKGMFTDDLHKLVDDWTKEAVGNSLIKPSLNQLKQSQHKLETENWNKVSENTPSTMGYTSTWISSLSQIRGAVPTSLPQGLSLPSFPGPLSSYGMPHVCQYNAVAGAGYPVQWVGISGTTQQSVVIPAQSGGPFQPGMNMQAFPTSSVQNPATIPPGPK

Row | SMILES | residual activity [1] [%] | residual activity [2] | residual activity [3] [%] | residual activity [4] [%] | residual activity [5] [%] | residual activity [6] [%] | residual activity [7] [%] | residual activity [8] [%] | residual activity [9] [%] | residual activity [10] [%]
1 | CC(C)n1cnc2/c(=N/c3cccc(Cl)c3)nc(NCCO)[nH]c21 | 52 | 88% (inactive) | 57 | 27 | 2 | 98 | 103 | 93 | 70 | 31
2 | CCN(CC)CCCCN1c2ccccc2Oc2ccc(Cl)cc21 | 89 | 126% (inactive) | 104 | 106 | 94 | 113 | 99 | 109 | 93 | 100
3 | Cc1cncc2cccc(S(=O)(=O)N3CCCN(C(=O)CN)C[C@H]3C)c12 | – | – | 92 | – | 49 | – | – | – | 79 | 95
4 | c1ccc2c(-c3ccncc3)c[nH]c2c1 | 75 | 98% (inactive) | 96 | – | 97 | – | 110 | 107 | 73 | 81
5 | Cc1cc(Nc2nc(-c3ccccc3)nc3ccccc23)n[nH]1 | 27 | 74% (inactive) | 31 | 6 | 1 | 114 | 46 | 13 | – | 62
6 | Cc1cc2ncc(-c3ccccc3)nc2cc1C | 93 | 96% (inactive) | 92 | 109 | 106 | 96 | – | 100 | 97 | 83
7 | N#CC(C#N)=C(N)/C(C#N)=C/c1ccc(O)cc1 | 83 | 96% (inactive) | 75 | – | 93 | 128 | – | – | 92 | 88
8 | CC(C)n1cnc2c(NCc3ccccc3)nc(NCCCO)nc21 | 89 | 105% (inactive) | 92 | 108 | 88 | 114 | 87 | 97 | 85 | 78
9 | c1ccc(-c2n[nH]cc2-c2ccnc3ccccc23)nc1 | 88 | 97% (inactive) | 91 | 98 | 53 | – | – | 96 | 81 | 51
10 | Nc1n[nH]c2nnc(-c3c(-c4ccccc4)nn4ccccc34)cc12 | 90 | 83% (inactive) | 86 | 93 | 33 | 100 | 105 | 88 | 80 | 62
11 | COc1cc2ncnc(N3CCN(C(=O)Nc4ccc(Oc5ccccc5)cc4)CC3)c2cc1OC | 48 | 80% (inactive) | 58 | 103 | 105 | 102 | 105 | 144 | 78 | 93
12 | CC(=O)c1ccc(N2CCOCC2)cc1O | 94 | 104% (inactive) | 104 | – | – | 84 | 106 | 97 | 83 | 97
13 | c1ccc(-c2n[nH]c3c2oc2ccccc23)cc1 | 74 | – | – | 99 | 67 | – | 94 | 100 | 74 | 85
14 | O=C(Nc1cccc(Nc2nccc(Nc3cccc(C(F)(F)F)c3)n2)c1)C1CC1 | 50 | 90% (inactive) | 65 | 56 | 51 | 113 | 84 | 49 | 89 | 85
15 | O=Nc1c(-c2c(O)[nH]c3ccccc23)[nH]c2ccccc12 | 55 | 89% (inactive) | 60 | 17 | 0 | 79 | 81 | 37 | 89 | 66
16 | NC(=O)c1ccc2[nH]c(-c3ccc(Oc4ccc(Cl)cc4)cc3)nc2c1 | 78 | 93% (inactive) | 86 | 112 | 105 | 95 | 92 | 106 | 75 | 74
17 | Oc1n[nH]c2nnc(-c3c(-c4ccccc4)nn4ccccc34)cc12 | 86 | 92% (inactive) | 83 | 104 | 91 | 105 | 66 | 48 | 73 | 77
18 | Cn1cnc2cc3c(Nc4cccc(Br)c4)ncnc3cc21 | 85 | 93% (inactive) | 90 | 31 | 14 | 87 | 89 | 101 | 85 | 90
19 | Nc1cccc(-c2cc3c(Oc4cccc(O)c4)ncnc3[nH]2)c1 | 40 | 93% (inactive) | 49 | 1 | -1 | – | 92 | – | 36 | 10

Row | SMILES | residual activity [1] [%] | residual activity [2] | residual activity [3] [%] | residual activity [4] [%] | residual activity [5] [%] | residual activity [6] [%] | residual activity [7] [%] | residual activity [8] [%] | residual activity [9] [%] | residual activity [10] [%]
20 | N#CCCc1ccc2c(c1)-c1[nH]c3ccc([N+](=O)[O-])cc3c1CC(=O)N2 | – | – | – | 9 | 0 | – | – | – | – | –
21 | Cn1nc2c3c(cccc31)C(=O)c1ccccc1-2 | 89 | 95% (inactive) | 67 | – | 95 | 92 | 77 | 82 | 80 | 72
22 | Nc1nc(Nc2ccc(S(N)(=O)=O)cc2)nn1C(=S)Nc1c(F)cccc1F | – | 77% (inactive) | 64 | 3 | 2 | 124 | 90 | 78 | 82 | 26
23 | CNc1cc2c(Nc3cccc(Br)c3)ncnc2cn1 | 89 | 101% (inactive) | 91 | 67 | 45 | 99 | 84 | 88 | 80 | 91
24 | N#Cc1cnc2cnc(NCc3cccnc3)cc2c1Nc1ccc(F)c(Cl)c1 | – | 97% (inactive) | 87 | 9 | 5 | 44 | 65 | 48 | 77 | 91
25 | CO[C@H]1[C@@H](OC)C[C@H](C)[C@@H](OC)C2=CC(=O)C=C(NC(=O)/C(C)=C/C=C/[C@H](OC)[C@@H](OC(N)=O)/C(C)=C/[C@@H]1C)C2=O | 90 | 112% (inactive) | 106 | 101 | 90 | 98 | 108 | 96 | 93 | 85
26 | O=C1Nc2ccc(Br)cc2/C1=C\c1cc2c([nH]1)CCCC2 | 84 | 118% (inactive) | 105 | 79 | 63 | 112 | – | – | 99 | 102
27 | CCN(CC)C(=O)c1ccc(Nc2nc(OCC3CCCCC3)c3nc[nH]c3n2)cc1 | 48 | – | – | 13 | 1 | – | – | 65 | 62 | 21
28 | Cc1cccc(-c2[nH]c(C(C)(C)C)nc2-c2ccc3c(c2)OCO3)n1 | 84 | 89% (inactive) | 89 | 103 | 44 | – | – | – | 82 | 71
29 | COc1cc2ncc(-c3ccccc3)nc2cc1OC | 94 | 126% (inactive) | 95 | – | – | – | 96 | 100 | 99 | 86
30 | O=C(O)c1ccc2c3c1cccc3c(=O)n1c3ccccc3nc21 | 106 | 111% (inactive) | 97 | 118 | 103 | 113 | 60 | 14 | 83 | 89
31 | O=C1Nc2ccccc2/C1=C1/Nc2ccccc2/C1=N\OCCC(O)CO (stereo unspecified) | 40 | 76% (inactive) | 50 | 8 | 2 | 97 | 63 | 54 | 54 | 60
32 | O=C(Nc1cccc(Nc2cc(Nc3cccc(C(F)(F)F)c3)ncn2)c1)C1CC1 | 81 | 95% (inactive) | 85 | 76 | 60 | 97 | 89 | 112 | 91 | 87
33 | CO[C@H]1C[C@@H]2CC[C@@H](C)[C@@](O)(O2)C(=O)C(=O)N2CCCC[C@H]2C(=O)O[C@H]([C@H](C)C[C@@H]2CC[C@@H](O)[C@H](OC)C2)CC(=O)[C@H](C)/C=C(\C)[C@@H](O)[C@@H](OC)C(=O)[C@H](C)C[C@H](C)/C=C/C=C/C=C/1C | 94 | 107% (inactive) | 111 | 103 | – | 104 | 116 | 141 | 73 | 108
34 | COc1cc2ncnc(Nc3ccc(NC(=O)c4ccccc4)cc3)c2cc1OC | 25 | 59% (inactive) | 23 | 96 | 30 | – | 97 | 84 | 86 | 93
35 | O=C1NC(=O)c2c1c1c3ccccc3[nH]c1c1[nH]c3cc(Br)ccc3c21 | 85 | 85% (inactive) | 82 | 95 | 88 | 95 | 102 | 91 | 82 | 82
36 | CN(C)CCCn1cc(C2=C(c3c[nH]c4ccccc34)C(=O)NC2=O)c2ccccc21 | 86 | 121% (inactive) | – | 105 | 33 | 133 | 62 | 35 | 113 | 110
37 | Cc1ccc(S(=O)(=O)/C=C/C#N)cc1 | 95 | 98% (inactive) | 98 | 123 | 103 | – | 88 | 93 | 91 | 87
